Values joined by “and” are separate entries in the source; they are usually repeats but may differ in a detail not shown here. Equal values may be shown once. Among all 5,500 compounds or so, about 2,000 (36%) were called active. About 18% were inconclusive and are not listed. Cut-off read from the data, not from the text of the source: active = normalized growth mostly below about 0.91 (no sharp cut-off); inconclusive = no clear call, values can overlap the other calls; inactive = mostly above about 0.92. The list shows a part of the results.
Test: chemical genetic growth profiling, strain panel (AID 1159580);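 note: tested at 20 µM; growth read once vehicle control cultures reached saturation at 30 °C; 1 = growth at the plate median or of vehicle wells; lower values mean less growth of the strain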
Details: S. cerevisiae deletion strains, growth OD

Measured: normalized growth

CN(C)CCCN1c2ccccc2Sc2ccc(Cl)cc21
0.739 (active) and 0.979 (inactive): locus YJL095W, strain BCK1, stronger effect = lower value
active: locus YAL021C, strain ccr4, stronger effect = lower value 0.0773 | locus YAL026C, strain drs2, stronger effect = lower value 0.0621 | locus YAL030W, strain snc1, stronger effect = lower value 0.0722 | locus YBL061C, strain skt5, stronger effect = lower value 0.0759 | locus YBR009C, strain hhf1, stronger effect = lower value 0.0662 | locus YBR021W, strain FUR4, stronger effect = lower value 0.612 | locus YBR023C, strain chs3, stronger effect = lower value 0.0864 | locus YBR171W, strain sec66, stronger effect = lower value 0.351 | locus YBR231C, strain swc5, stronger effect = lower value 0.0709 | locus YBR279W, strain paf1, stronger effect = lower value 0.165 | locus YCL011C, strain gbp2, stronger effect = lower value 0.068 | locus YCL016C, strain dcc1, stronger effect = lower value 0.165 | locus YCL069W, strain vba3, stronger effect = lower value 0.131 | locus YCR088W, strain abp1, stronger effect = lower value 0.0794 | locus YDL035C, strain GPR1, stronger effect = lower value 0.853 | locus YDL040C, strain nat1, stronger effect = lower value 0.14 | locus YDR001C, strain nth1, stronger effect = lower value 0.119 | locus YDR069C, strain doa4, stronger effect = lower value 0.0779 | locus YDR159W, strain sac3, stronger effect = lower value 0.274 | locus YDR162C, strain NBP2, stronger effect = lower value 0.599 | locus YDR195W, strain ref2 0.155 | locus YDR297W, strain sur2, stronger effect = lower value 0.0894 | locus YDR334W, strain swr1, stronger effect = lower value 0.0746 | locus YDR335W, strain msn5, stronger effect = lower value 0.158 | locus YDR392W, strain spt3, stronger effect = lower value 0.351 | locus YEL003W, strain gim4, stronger effect = lower value 0.0681 | locus YEL037C, strain rad23, stronger effect = lower value 0.0964 | locus YEL061C, strain CIN8 (second series), stronger effect = lower value 0.4 | locus YER015W, strain faa2, stronger effect = lower value 0.111 | locus YER016W, strain bim1, stronger effect = lower value 0.102 | locus YFR010W, strain ubp6, stronger effect = lower value 0.111 | locus YGL167C, strain pmr1, stronger effect = lower value 0.562 | locus YGL173C, strain kem1, stronger effect = lower value 0.501 | locus YGL227W, strain vid30, stronger effect = lower value 0.103 | locus YGL253W, strain hxk2, stronger effect = lower value 0.0994 | locus YHR013C, strain ard1, stronger effect = lower value 0.513 | locus YHR027C, strain rpn1, stronger effect = lower value 0.082 | locus YHR142W, strain chs7, stronger effect = lower value 0.116 | locus YJL092W, strain hpr5, stronger effect = lower value 0.0961 | locus YJL095W, strain BCK1 (second series), stronger effect = lower value 0.0651 | locus YJL115W, strain asf1, stronger effect = lower value 0.183 | locus YJL129C, strain trk1, stronger effect = lower value 0.159 | locus YJL154C, strain vps35, stronger effect = lower value 0.0684 | locus YJL164C, strain tpk1, stronger effect = lower value 0.0728 | locus YJL166W, strain qcr8, stronger effect = lower value 0.0785 | locus YKL160W, strain elf1, stronger effect = lower value 0.229 | locus YKR026C, strain gcn3, stronger effect = lower value 0.151 | locus YKR091W, strain srl3, stronger effect = lower value 0.0828 | locus YLL001W, strain dnm1, stronger effect = lower value 0.11 | locus YLL026W, stronger effect = lower value 0.0697 | locus YLL041C, strain sdh2, stronger effect = lower value 0.0922 | locus YLR027C, strain aat2, stronger effect = lower value 0.0702 | locus YLR039C, strain RIC1, stronger effect = lower value 1.67 [resistant] | locus YLR221C, strain rsa3, stronger effect = lower value 0.11 | locus YLR258W, strain gsy2, stronger effect = lower value 0.0787 | locus YLR262C, strain YPT6 (second series), stronger effect = lower value 0.165 | locus YLR262C, strain YPT6, stronger effect = lower value 1.54 [resistant] | locus YLR320W, strain mms22, stronger effect = lower value 0.181 | locus YLR342W, strain FKS1 (second series), stronger effect = lower value 0.746 | locus YLR342W, strain FKS1, stronger effect = lower value 0.0779 | locus YLR357W, strain rsc2, stronger effect = lower value 0.18 | locus YLR370C, strain arc18, stronger effect = lower value 0.067 | locus YLR384C, strain iki3, stronger effect = lower value 0.102 | locus YLR418C, strain cdc73, stronger effect = lower value 0.804 | locus YML120C, strain ndi1, stronger effect = lower value 0.082 | locus YMR058W, strain fet3, stronger effect = lower value 0.0939 | locus YMR125W, strain sto1, stronger effect = lower value 0.0861 | locus YMR129W, stronger effect = lower value 0.0771 | locus YMR205C, strain PFK2, stronger effect = lower value 0.719 | locus YMR231W, strain pep5, stronger effect = lower value 0.0725 | locus YNL071W, strain lat1, stronger effect = lower value 0.218 | locus YNL153C, strain GIM3, stronger effect = lower value 0.86 and 0.732 | locus YNL209W, strain ssb2, stronger effect = lower value 0.101 | locus YNL248C, strain rpa49, stronger effect = lower value 0.461 | locus YNR049C, strain mso1, stronger effect = lower value 0.0933 | locus YOR001W, strain rrp6, stronger effect = lower value 0.143 | locus YOR070C, strain gyp1, stronger effect = lower value 0.0696 | locus YOR080W, strain dia2, stronger effect = lower value 0.18 | locus YOR083W, strain WHI5, stronger effect = lower value 0.0877 | locus YOR106W, strain vam3, stronger effect = lower value 0.0702 | locus YOR265W, strain rbl2, stronger effect = lower value 0.0766 | locus YOR270C, strain vph1, stronger effect = lower value 0.331 | locus YOR290C, strain snf2, stronger effect = lower value 0.122 | locus YPL051W, strain arl3, stronger effect = lower value 0.229 | locus YPL078C, strain atp4, stronger effect = lower value 0.586 | locus YPL106C, strain sse1, stronger effect = lower value 0.109 | locus YPL240C, strain hsp82, stronger effect = lower value 0.0839
inactive: locus YAL040C, strain CLN3, stronger effect = lower value 0.992 | locus YBR229C, strain ROT2, stronger effect = lower value 1.01 | locus YCL029C, strain bik1, stronger effect = lower value 1.03 | locus YDL005C, strain med2, stronger effect = lower value 1.01 | locus YDL074C, strain BRE1, stronger effect = lower value 0.87 | locus YDL101C, strain DUN1, stronger effect = lower value 0.992 | locus YDL185W, strain tfp1, stronger effect = lower value 1.01 | locus YDL192W, strain arf1, stronger effect = lower value 1.01 | locus YDR101C, strain arx1, stronger effect = lower value 0.98 | locus YDR137W, strain rgp1, stronger effect = lower value 0.903 | locus YDR318W, strain mcm21, stronger effect = lower value 0.999 | locus YDR363W, strain ESC2, stronger effect = lower value 0.953 | locus YDR388W, stronger effect = lower value 0.98 | locus YDR502C, strain sam2, stronger effect = lower value 0.974 | locus YEL061C, strain CIN8, stronger effect = lower value 0.983 | locus YER002W, strain NOP16, stronger effect = lower value 0.972 | locus YER110C, stronger effect = lower value 1.04 | locus YER111C, strain swi4, stronger effect = lower value 0.977 | locus YER155C, strain BEM2 (second series), stronger effect = lower value 1.12 | locus YER155C, strain BEM2, stronger effect = lower value 1.02 | locus YER167W, strain BCK2, stronger effect = lower value 1.01 | locus YGL078C, strain dbp3, stronger effect = lower value 1.01 | locus YGL086W, strain mad1, stronger effect = lower value 0.936 | locus YGL240W, strain doc1, stronger effect = lower value 0.92 | locus YGL248W, strain PDE1, stronger effect = lower value 0.994 | locus YGR078C, strain PAC10, stronger effect = lower value 0.889 and 0.997 | locus YGR135W, strain pre9, stronger effect = lower value 0.913 | locus YGR252W, strain gcn5, stronger effect = lower value 0.78 | locus YHR030C, strain SLT2, stronger effect = lower value 0.948 and 0.983 | locus YHR079C, strain IRE1 (second series), stronger effect = lower value 1.01 | locus YHR079C, strain IRE1, stronger effect = lower value 0.984 | locus YHR094C, strain hxt1, stronger effect = lower value 1 | locus YHR129C, strain ARP1, stronger effect = lower value 1 | locus YHR200W, strain rpn10, stronger effect = lower value 1.01 | locus YIL066C, strain RNR3, stronger effect = lower value 0.936 | locus YIL073C, strain SPO22, stronger effect = lower value 0.979 | locus YIL125W, strain kgd1, stronger effect = lower value 1 | locus YIR030C, strain dcg1, stronger effect = lower value 1.02 | locus YJL134W, strain LCB3, stronger effect = lower value 0.998 | locus YJL168C, strain set2, stronger effect = lower value 1.01 | locus YJL187C, strain SWE1 (second series), stronger effect = lower value 0.949 | locus YJR043C, strain POL32, stronger effect = lower value 1.02 | locus YJR066W, strain TOR1, stronger effect = lower value 0.974 | locus YJR075W, strain HOC1, stronger effect = lower value 0.933 | locus YKL009W, strain mrt4, stronger effect = lower value 1.02 | locus YKL068W, stronger effect = lower value 1.01 | locus YKL085W, strain MDH1 (second series), stronger effect = lower value 0.975 | locus YKL085W, strain MDH1, stronger effect = lower value 0.975 | locus YKL190W, strain CNB1, stronger effect = lower value 0.949 | locus YKR001C, strain vps1, stronger effect = lower value 0.919 | locus YLR058C, strain SHM2, stronger effect = lower value 0.986 | locus YLR102C, strain apc9, stronger effect = lower value 1 | locus YLR113W, strain HOG1, stronger effect = lower value 0.982 | locus YLR268W, strain sec22, stronger effect = lower value 1.01 | locus YLR330W, strain CHS5, stronger effect = lower value 1 | locus YLR371W, strain rom2, stronger effect = lower value 1.01 | locus YML016C, strain PPZ1, stronger effect = lower value 1 | locus YML032C, strain rad52, stronger effect = lower value 0.964 | locus YML124C, strain tub3, stronger effect = lower value 1.01 | locus YMR078C, strain ctf18, stronger effect = lower value 1.01 | locus YMR223W, strain ubp8, stronger effect = lower value 0.958 | locus YMR263W, strain SAP30, stronger effect = lower value 0.955 | locus YMR307W, strain GAS1, stronger effect = lower value 1.02 | locus YNL067W, strain RPL9B, stronger effect = lower value 0.993 | locus YNL175C, strain NOP13, stronger effect = lower value 0.967 | locus YNL183C, strain NPR1, stronger effect = lower value 0.917 | locus YNL197C, strain WHI3, stronger effect = lower value 0.98 | locus YNL224C, strain SQS1, stronger effect = lower value 0.984 | locus YNL233W, strain BNI4, stronger effect = lower value 0.937 | locus YNL250W, strain rad50, stronger effect = lower value 1.02 | locus YNL271C, strain bni1, stronger effect = lower value 1.01 | locus YNL298W, strain CLA4, stronger effect = lower value 1.02 | locus YNL307C, strain MCK1, stronger effect = lower value 1.01 | locus YNL322C, strain KRE1 (second series), stronger effect = lower value 1.07 | locus YNL322C, strain KRE1, stronger effect = lower value 0.974 | locus YNR052C, strain pop2, stronger effect = lower value 0.94 | locus YOL006C, strain TOP1, stronger effect = lower value 0.733 | locus YOL012C, strain htz1 0.856 | locus YOL147C, strain pex11, stronger effect = lower value 1.02 | locus YOR061W, strain CKA2, stronger effect = lower value 0.948 | locus YOR069W, strain VPS5, stronger effect = lower value 1 | locus YOR083W, strain WHI5 (second series), stronger effect = lower value 0.935 | locus YOR136W, strain idh2, stronger effect = lower value 1.03 | locus YOR144C, strain elg1, stronger effect = lower value 1.01 | locus YOR184W, strain ser1, stronger effect = lower value 1.04 | locus YOR231W, strain MKK1, stronger effect = lower value 0.986 | locus YOR316C, strain cot1, stronger effect = lower value 1 | locus YPL241C, strain CIN2, stronger effect = lower value 0.988 and 0.985 | locus YPL256C, strain CLN2, stronger effect = lower value 0.97 | locus YPR119W, strain clb2, stronger effect = lower value 1.01 | locus YPR141C, strain kar3, stronger effect = lower value 1.02 | locus YPR163C, strain tif3, stronger effect = lower value 0.988 | locus YPR167C, strain met16, stronger effect = lower value 1.02 | strain wtn01, stronger effect = lower value 0.969

Reference: PubChem BioAssay AID1159580 (chemical genetic matrix, 2015)
